PubChem BioAssay AID1508600 (Functional Genomics Laboratory (NCATS/FGL), 2020)
Screen size: about 53,000 sequences; about 3,700 (7%) were called active. Only a selection was taken, and actives are over-represented in it overall. A number with no mark means an inactive call.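 How the source made its calls: active means gene knockdowns whose robust z-score for IL-1 alpha signal is at least 2 or at most -2, so actives lie on both sides; inactive means the rest.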

Assay: Components of the Cytosolic LPS Sensing Pathway: Gene Identification via Genome-wide siRNA Screen;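 further: robust z of the log signal after scaling to non-targeting control siRNA wells of the plate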
Settings: RAW264.7 macrophages, IL-1a HTRF, actives lie on both sides, screened at 100 nM (by protocol), cells primed 5 h with Pam3CSK4 first
Method in brief: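 Mouse macrophage line RAW264.7 is transfected with siRNA (100 nM final), grown 48h, primed with TLR ligand Pam3CSK4 5 h and given intracellular LipidA 24 h. IL-1a in supernatant is read by HTRF and viability by luminescence.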

| Sequence | z-score |
| --- | --- |
| GCCACGUAGACUGAUAUAGTT against Irf5 | -1.16 |
| GGCCAAAGAGUUCAGCCUATT against Prrx2 | -0.29 |
| GGACAAUUGCCUUUUGACATT against Thbs3 | 0.146 |
| GCUUGAAUGGAGCGAAUCGTT against Chat | 4.86 (active) |
| GGACUUUGUGAUCUUUCCATT against Pias2 | -0.57 |
| GGAAGCAAACUUAAAGUGUTT against Ewsr1 | 2.17 (active) |
| CGUGCUCAUUUAGGUUAUATT against Zfp57 | 1.15 |
| GGCAUCUAGGAGAACCUCATT against Insig2 | -1.01 |
| GGAGUCCUCUAAUGUAAAUTT against Elovl4 | 0.0471 |
| CGAUUACAUCCUUUUUGACTT against Gpn3 | -0.228 |
| GGCAGCUAGAGAGAAUCCUTT against Akr1c12 | -2.45 (active) |
| GGUAGAUGAUAAUUUCACUTT against 4930595M18Rik | -0.894 |
| GGGAUACUACUUUCUAACATT against Rspo3 | 1.29 |
| GGCCUUUGGGAAAACAUGGTT against Zcchc14 | -2.16 (active) |
| GGAACUUCACUUUUAACACTT against Il33 | -0.534 |
| GCAGACAGUAAAUUGGUAATT against Mab21l3 | 0.915 |
| GGAUGGACCUUCAGAAAAGTT against Srrm4 | -1.63 |
| GGAUGCUGAAGUAAUAGUGTT against Tbc1d15 | 0.0714 |
| GGACCAGGGCAAAAUAUGATT against Pate6 | 0.727 |
| GGCAGAAAGCAAAAUGUUUTT against Gata3 | -4.28 (active) |
| GCUUUAUGAGUUCACGGAGTT against Prkab2 | 1.02 |
| GGAAACAUUGUCAUCAUGATT against Olfr1299 | -0.787 |

| Sequence | z-score |
| --- | --- |
| GGUUGAAAAUGUUGUCAGGTT against Atpsckmt | -0.733 |
| GCGUGUACAAGGCUAUUCATT against Stk4 | 1.19 |
| GGGCUGUGAGCUCUGUUCATT against Rspo1 | 0.188 |
| GGAAAAUCAACAGCAUCAATT against Olfr661 | -0.642 |
| GCUGUUACCCUUAUGCAGCTT against Supt7l | 0.486 |
| CGGAUAUGAGAUGAGAAUGTT against Morn4 | -2.4 (active) |
| GCUAGAUCUUUCAUCCAACTT against Lrtm1 | 1.2 |
| GGAGUUUGAUCAGAUCCUATT against Asf1b | 1.74 |
| GGAGAAGUAGAUGUAUAUGTT against Prkar1b | -1.4 |
| GCCUCUGUCAAGUCUUGGATT against Ftl1 | -2.17 (active) |
| GGAGAAGCUGCUGGCAGAATT against Trub1 | -1.15 |
| CCAUCUAUCAACUUCUACATT against Sat1 | -0.34 |
| GGAUUACCGGCAGCUGGAATT against Dnm1 | 2.24 (active) |
| GCAAACCUUCGGUCUUGCCTT against Cd5l | -0.364 |
| GGAGCAGUCUAUCUUUGGUTT against Dbn1 | 1.3 |
| GGAGGUUUUACUCAAACAUTT against Sec14l2 | 1.35 |
| GGAAGAAGAAAGAUUCAAATT against Bcan | -0.862 |
| CCACUAUGAAUCGUGGUUCTT against Sp6 | 0.731 |
| GCCAUUUCUUAUCAAGUGGTT against Laptm4a | -2.63 (active) |
| GCUGAACAUUAGCUUCAAUTT against Lrrc9 | -1.42 |
| GGUACCUAGGAUGCUCUCATT against Ift140 | -2.23 (active) |
| GCCCUCCUUAUAGCUUAAUTT against Asic3 | -2.2 (active) |

| Sequence | z-score |
| --- | --- |
| GGAGUUCGACAUUAGCGGATT against Ehf | 0.0965 |
| GGUCACCACACGAUCUACATT against Slc4a4 | 3.14 (active) |
| CCUGAAUUCAGUCUGUUUUTT against Depdc1b | -0.931 |
| CCUAUGUUUUAGCAAGCAGTT against Acyp2 | 0.758 |
| ACUAUGGUUGGUUCAAACGTT against Acat2 | -1.23 |
| GGGAACAAAUUCAUUGUAUTT against Eny2 | 2.26 (active) |
| GCCAGUUAUGAGCAACACCTT against Slc46a1 | -2.14 (active) |
| GGACGAAAUCUUGUCUGAUTT against Atg4b | 2.59 (active) |
| GCCAGUCAUCUUUGUAGUCTT against Olfr411 | -0.777 |
| GGAUGUCUCCAUGAAGGAATT against Ccnb2 | -1.12 |
| UGGUACCACCAUUUUUACCTT against Olfr452 | -1.2 |
| CGAGCUCAGGCCUAUUAAATT against Cdh12 | 3.39 (active) |
| CCAUCUACAAACUUUGGCCTT against Sacs | 0.669 |
| GACCCGCUGCUGCUCAAAUTT against Cdc42ep5 | -0.178 |
| GGACUUUACAAUAAAACAGTT against Dkk4 | -2.2 (active) |
| GCUGGUGAACCAAAAACUCTT against Ccdc3 | -0.366 |
| GGAGACACUGAAUGUGACATT against Ttyh1 | -2.03 (active) |
| GGUUGGUGAACUUGGAGGUTT against Hspa1a | 1.41 |
| GGAAGCAUUGAAGAUAAGATT against Topbp1 | -0.273 |
| GGAGAUUCAGAAUUACUGATT against Krit1 | -0.818 |
| GCUAAAUUACACAUUGACCTT against Vcam1 | 0.226 |
| GGGUCACGUGCUGUCUCAUTT against Slc22a20 | -1.55 |

| Sequence | z-score |
| --- | --- |
| CCGUCGUACACAAUCUUACTT against Fgfr4 | -0.512 |
| GGUUCAGUUUGGAAAUGAATT against Rbm26 | 0.809 |
| GGGAGAAUCGAACUAUAAATT against Raver1 | -0.477 |
| GGACACAGAAAAAGUUGAATT against Tbc1d4 | -0.0174 |
| GGCCUGGUGCUACUUCUCATT against Fam160a2 | -0.0704 |
| GGAUUCAUGAAAUAAGUCATT against Zfp426 | -0.603 |
| CCCAGUUAGAAUUGUUAUCTT against Snx16 | 1.29 |
| GGAAAUGCUCCUCUAGGAUTT against Ppcs | 0.039 |
| CCACUGAAGGAAGUUCGCUTT against Amer2 | 0.21 |
| CGAAGAGAUCAGUAAUAUGTT against Kif21a | 0.31 |
| GGUAUAGCAAUUUCUACAATT against Chrna2 | -0.174 |
| GGUAAGCAUGGAAAGGCUGTT against Prdm15 | -0.0134 |
| GGAUGGAAUGCAGAAACGATT against Pcp2 | -0.061 |
| GGGUGAUAAGCAGUUAUACTT against Wdr75 | 1.33 |
| CCCUGAGAUAGGCAAUGUGTT against Tceanc2 | -1.57 |
| CCAUGGGAUAUGAUUUACATT against Phf11a | 3.49 (active) |
| CCUACCAAAACGACUAUAUTT against Pnma3 | -1.29 |
| GGAAAUGAUCUCUUUUGGATT against Bbs2 | -0.734 |
| CGUGACUCUGCUUUAACUCTT against Col27a1 | -2.27 (active) |
| GCUGUGUGACCAGCUGUUGTT against Krtap9-1 | 0.44 |
| GGACUUGAUUAUCUACACUTT against Stk24 | -2.24 (active) |
| GGAGUUCUUGGUCUCUUUGTT against Fam214a | -0.124 |

| Sequence | z-score |
| --- | --- |
| CCACCAUGACUGCAAAUGUTT against Olfr1469 | -0.817 |
| AAUGCUCAGAAAGAAUAACTT against Sprr2e | -0.31 |
| CCUUCUAAACACUUGACUUTT against Ugt2b5 | 0.106 |
| CGAUCAAAAAAAUCGUGUGTT against Cfap97 | 0.587 |
| GGUACGAGUGAUCGUACUUTT against 5330438I03Rik | 0.54 |
| CGCAGAGAAGGACUAUCUUTT against Ush1c | -1.58 |
| GCGGCAAGUGGACUUUUCATT against Dlc1 | -1.09 |
| GGCCUAAUGAAUUUGGUCATT against Ubxn7 | 0.93 |
| GCCACUGUGUGGAAUAAAUTT against Cblif | 0.727 |
| GGCCGACCUUUCUAUCAAUTT against Rasip1 | -0.0174 |
| CCAUUCCUACAGCAUGCGUTT against Slc27a1 | 0.523 |
| GGUACAAACUCUCCCUAGATT against Ube2c | -1.29 |
| GCUCGAGAAGAGUUUGUUATT against 1700030J22Rik | 0.933 |
| GGUUGAAGGAGUGUUUUAUTT against Rtcb | 2.09 (active) |
| CGGAAGAUGUUAAAACUAUTT against Slc44a3 | -1.33 |
| GGGAGAUCAUGAUAGCAGCTT against Cox5b | -0.828 |
| GCUAUCAAAGCUAAUACAUTT against Mrps9 | 3.41 (active) |
| GGAGGACCUUCAGAAACUCTT against Gdap2 | 1.14 |
| GGAAGUCCUGGACAUUCAGTT against Nfkbie | 5.66 (active) |
| GGGCUCUUGCCAGAAAACGTT against Rsph3a | -0.524 |
